From PubChem BioAssay (EPA / NIEHS)
Results filed as inconclusive are left out. The source made the active and inactive calls. How the source made its calls, unless noted: active means hit-call score of the fitted dose curve at least 0.9, where 1 is the maximum; inconclusive means response in the unintended direction; inactive means score below 0.9.

What was measured:
[1] = IUF_NPC2a_radial_glia_migration_72hr: Leibniz Research Institute for Environmental Medicine (IUF) 72-hour Neural Progenitor Cell Migration Assay for Radial Glia Migration (NPC2a) (AID 2284299; active means hit-call score of the fitted dose curve at least 0.9, where 1 is the maximum; inactive means score below 0.9)
In short: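 Radial glia migration (µm, sphere core edge to migration front, four directions averaged) from brightfield images at 72 h; hNPC spheres differentiating on PDL/laminin in N2 medium, compound exposure at 7 concentrations from plating.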

[2] = IUF_NPC2b_neuronal_migration_120hr: Leibniz Research Institute for Environmental Medicine (IUF) 120-hour Neural Progenitor Cell Migration Assay for Neuron Migration (NPC2b) (AID 2284300; active means hit-call score of the fitted dose curve at least 0.9, where 1 is the maximum; inactive means score below 0.9)
In short: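 TUBB3-positive neurons are imaged after 120 h of differentiation, and their mean distance from the sphere edge is normalised to radial glia migration. Single 0.3 mm fetal hNPC spheres on poly-D-lysine/laminin received 7 compound concentrations, ≤0.1% DMSO, refreshed at day 3.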

[3] = IUF_NPC4_neurite_length_120hr: Leibniz Research Institute for Environmental Medicine (IUF) 120-hour Neuronal Morphology Assay for Neurite Length (NPC4) (AID 2284302; active means hit-call score of the fitted dose curve at least 0.9, where 1 is the maximum; inactive means score below 0.9)
In short: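 Neurite length, the mean in um across TUBB3-stained neurons, is derived by skeletonization of high-content images after 120 h differentiation. Compound exposure, 7 concentrations plus solvent control, ran from plating of hNPC spheres on poly-D-lysine/laminin, with medium half-replaced on day 3.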

[4] = IUF_NPC5_oligodendrocyte_differentiation_120hr: Leibniz Research Institute for Environmental Medicine (IUF) 120-hour Oligodendrocyte Differentiation Assay (NPC5) (AID 2284304);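 further: primary human fetal neural progenitor spheres plated to migrate and differentiate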
In short: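 Oligodendrocyte differentiation scored as O4-positive cells, found by CNN image analysis, as percent of Hoechst-stained nuclei in the migration area. Scoring followed 5 days of exposure of plated hNPC neurospheres differentiating in DMEM/F12 N2 medium at 37C, with compound refreshed at day 3.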

[5] = IUF_NPC4_neurite_area_120hr: Leibniz Research Institute for Environmental Medicine (IUF) 120-hour Neuronal Morphology Assay for Neurite Area (NPC4) (AID 2284305)
In short: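 Neurite area (pixels, nuclei excluded) of TUBB3-positive neurons from hNPC spheres differentiating 5 days under continuous exposure at 37 C, 5% CO2. High-content imaging; loss of signal versus DMSO control across 7 concentrations.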

[6] = IUF_NPC2-5_cytotoxicity_72hr: Cytotoxicity Assessment at 72 hours in the Leibniz Research Institute for Environmental Medicine (IUF) Neural Progenitor Cell Migration and Differentiation Assay for Cytotoxicity (NPC2-5) (AID 2284306);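 further: LDH release into supernatant measured by resorufin fluorescence marking membrane damage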
In short: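 Membrane-integrity cytotoxicity at 72 h, read as LDH-driven resorufin fluorescence in supernatant. hNPC spheres from fetal cortex differentiate on coated plates in N2 medium, 37C, 5% CO2; seven serial compound concentrations plus solvent control (DMSO ≤0.1%).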

[7] = IUF_NPC2-5_cytotoxicity_120hr: Cytotoxicity Assessment at 120 hours in the Leibniz Research Institute for Environmental Medicine (IUF) Neural Progenitor Cell Migration and Differentiation Assay (NPC2-5) (AID 2284307);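 on AC50: LDH released into supernatant as membrane damage marker via resorufin fluorescence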
In short: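 Membrane-integrity loss measured as LDH activity in medium supernatant via resazurin-to-resorufin fluorescence after 120 h exposure. hNPC spheres from GW 16-19 fetal cortex differentiated on poly-D-lysine/laminin, 37C, medium half-refreshed day 3; seven concentrations, DMSO max 0.1%.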

[8] = IUF_NPC2-5_cell_number_120hr: Cell Number Assessment at 120 hours in the Leibniz Research Institute for Environmental Medicine (IUF) Neural Progenitor Cell Migration and Differentiation Assay (NPC2-5) (AID 2284308; active means hit-call score of the fitted dose curve at least 0.9, where 1 is the maximum; inactive means score below 0.9;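 further: count of Hoechst-stained nuclei in migration zone around plated human neural progenitor spheres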)
In short: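 Counting of all Hoechst-stained nuclei in the migration area at 120 h, versus DMSO control. Primary hNPC spheres differentiated on poly-D-lysine/laminin in N2 medium at 37C, dosed from day 0 (7 concentrations, DMSO ≤0.1%), half-refed day 3.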

[9] = VALA_TUBHUV_Agonist_CellCount: Viability Assessment in the VALA Sciences human Umbilical Vein Endothelial Tubule Formation (TUBHUV) Agonism Assay (AID 2284309)
In short: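 Viability endpoint by fluorescent imaging of fixed nuclear/CD31-stained HUVEC–HDF co-cultures. Readout is cell count, fitted upward against 0.1% DMSO. Compound exposure was 72 h in 10 ng/ml VEGF, after 3-day co-culture priming.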

[10] = VALA_TUBIPS_Antagonist_TubuleLength: VALA Sciences human iPS-derived Endothelial Tubule Formation (TUBIPS) Antagonist Assay (AID 2284313)
In short: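 Tubule length was quantified by high-content imaging of CD31- and nuclear-stained cells, with 0.1% DMSO as neutral and 100 uM suramin as inhibition control. Compounds were applied for 3 days, in 10 ng/ml VEGF, to cultures pre-grown 3 days.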

[11] = VALA_MIGHUV2_WoundArea: VALA Sciences human Umbilical Vein Endothelial Cell Migration (MIGHUV) Assay, Area of Scratch Wound after Recovery (AID 2284316)
In short: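 Wound-area endpoint read by fluorescence imaging of Hoechst-stained nuclei after a 24 h recovery period following scratch of HUVEC monolayers (9000 cells/well). Chemicals dosed within 30 min post-scratch, triplicate 6-point series, 0.1% DMSO vehicle; Cytochalasin D positive control.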

[12] = CCTE_Mundy_HCI_iCellGluta_NOG_NeuriteLength: CCTE's Neurite Outgrowth Assay in iCellGluta cells for Neurite Length, Mundy Lab (AID 2284318)
In short: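 Automated high-content imaging of betaIII-tubulin (Alexa Fluor-488) and Hoechst-stained cells gave neurite length, normalized to the DMSO baseline.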

[13] = VALA_TUBHUV_Antagonist_TubuleLength: VALA Sciences human Umbilical Vein Endothelial Tubule Formation (TUBHUV) Antagonism Assay (AID 2284325)
In short: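 Tubule length was imaged via CD31 immunofluorescence after a further 3-day compound exposure in 10 ng/ml VEGF, following 3-day pre-culture of HUVEC with HDF at 1:3. Vehicle 0.1% DMSO; suramin (100 uM) inhibition control.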

[14] = CCTE_Deisenroth_5AR_NBTE_donor: CCTE's 5alpha-reductase NanoBRET Target Engagement Assay […], Deisenroth Lab (AID 2284319; active means hit-call score of the fitted dose curve at least 0.9, where 1 is the maximum; inactive means score below 0.9); conditions: actives raise or lower the signal
In short: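 SRD5A2-NanoLuc, HEK293T, 20 h expression. Chemical 10 nM - 29.9 uM, 8 conc, duplicate; 3 h preincubation + 2 h testosterone tracer. Nano-Glo substrate plus extracellular NanoLuc inhibitor; donor lum 460 nm. DMSO baseline, bidirectional fit.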

[15] = CCTE_Deisenroth_5AR_NBTE_acceptor: CCTE's 5alpha-reductase NanoBRET Target Engagement Assay - Autofluorescence Screen, Deisenroth Lab (AID 2284321; active means hit-call score of the fitted dose curve at least 0.9, where 1 is the maximum; inactive means score below 0.9;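 further: compound fluorescence in the acceptor channel under 460 nm excitation flags autofluorescence artifacts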); conditions: actives raise or lower the signal
In short: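 Acceptor-channel fluorescence flags artifacts, with excitation fixed at 460 nm. Nominal 100 uM chemical samples were read in triplicate runs, and signal changes were fitted in both directions relative to DMSO.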

SRD5A2 (gene 6716) = test: CCTE_Deisenroth_5AR_NBTE_ratio: CCTE's 5alpha-reductase NanoBRET Target Engagement Assay - Ratio, Deisenroth Lab (AID 2284322; active means hit-call score of the fitted dose curve at least 0.9, where 1 is the maximum; inactive means score below 0.9); conditions: actives raise or lower the signal
In short: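 HEK293T cells transiently expressing an SRD5A2-NanoLuc fusion (20 h post-transfection) were exposed to test chemical (10 nM - 29.9 uM, 8 points) for 3 h, then testosterone tracer for a further 2 h. Acceptor/donor BRET ratio was fitted bidirectionally against DMSO baseline.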

[16] = TAMU_PeakParms_SingleDonor1434_Asystole: Texas A&M University (TAMU) 1.5-hr Human Induced Pluripotent Stem Cell (iPSC)-derived Cardiomyocytes Calcium (Ca+2) Flux Assay for Cardiotoxicity: Asystole (quiescence of beating) (AID 2284328)
In short: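 Average Ca2+-flux peak frequency (beats/s) was recorded in single-donor iPSC-derived cardiomyocytes after 90 min exposure (0.2–100 uM final, 0.5% DMSO). Asystole POD set as EC95 against DMSO, no preprocessing.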

IYD (gene 389434) = test: CCTE_GLTED_hIYD: CCTE's human Iodotyrosine Deiodinase (xIYD) Inhibition Assay, Great Lakes Toxicology and Ecology Division (GLTED) Lab (AID 2284317);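 further: cell-free human IYD enzyme made in baculovirus insect cells; iodide freed from monoiodotyrosine measured by cerium arsenite color change at 420 nm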
In short: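 In the IYD assay, iodide released from MIT by insect-cell-expressed human enzyme was quantified after 3 h via Sandell-Kolthoff rate at 420 nm, with plate-wise normalization to MNT and solvent controls.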

[17] = VALA_TUBIPS_Agonist_TubuleLength: VALA Sciences human iPS-derived Endothelial Tubule Formation (TUBIPS) Agonism Assay (AID 2284311)
In short: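 Agonist-mode readout is the gain in imaged tubule length versus DMSO baseline. It was measured by fluorescence high-content imaging 72 h after dosing human iPSC-derived endothelial cells.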

[18] = VALA_MIGHUV2_Bcatenin: VALA Sciences human Umbilical Vein Endothelial Cell Migration (MIGHUV) Assay, Nuclear Translocation of beta-Catenin after Recovery (AID 2284315)
In short: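 Nuclear beta-catenin imaged by immunofluorescence with Hoechst counterstain in fixed HUVEC, 24 h after scratch wounding and chemical addition. Six-point concentration-response in triplicate; activity scored as signal increase over 0.1% DMSO vehicle.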

Measured: AC50

CC(C)(C)c1ccc(CSc2cnn(C(C)(C)C)c(=O)c2Cl)cc1
inactive: [1] | [2] | [3] | [5] | [6] | [7] | [8] | [10] | [13]
active: [4] 0.0866 µM | [9] 20.3 µM | [11] 7.5 µM | [12] 0.15 µM

CCCCNC(=O)OCC#CI
inactive: [16]
active: [14] 50 µM | [15] 50 µM | SRD5A2 (gene 6716) 50 µM

N#CC(CCc1ccc(Cl)cc1)(Cn1cncn1)c1ccccc1 (stereo unspecified)
inactive: [14] | [15] | SRD5A2 (gene 6716)

COc1ccc(C(c2ccc(OC)cc2)C(Cl)(Cl)Cl)cc1
inactive: [14] | [15] | SRD5A2 (gene 6716)

N#Cc1cc(Br)c(O)c(Br)c1
inactive: IYD (gene 389434)

OC(c1ccc(Cl)cc1)(c1cncnc1)c1ccccc1Cl (stereo unspecified)
inactive: IYD (gene 389434)

COP(=S)(OC)Oc1nc(Cl)c(Cl)cc1Cl
inactive: [1] | [2] | [3] | [4] | [7] | [8]
active: [12] 23.9 µM

CCOC(=O)CC(SP(=S)(OC)OC)C(=O)OCC (stereo unspecified)
active: [12] 2.98 µM
inactive: [1] | [2] | [3] | [5] | [7] | [8]

C=CCC1=C(C)[C@@H](OC(=O)[C@@H]2[C@@H](C=C(C)C)C2(C)C)CC1=O
active: [12] 5.87 µM

CN(C)C(=S)SSC(=S)N(C)C
active: [1] 11.4 µM | [2] 58.7 µM | [3] 17.7 µM | [4] 26 µM | [5] 27.5 µM | [6] 26.4 µM | [7] 13 µM | [8] 26.1 µM | [12] 0.0483 µM

CCCCC(CC)COC(=O)c1ccccc1C(=O)OCC(CC)CCCC (stereo unspecified)
inactive: [1] | [2] | [3] | [4] | [6] | [7] | [8] | [16]
active: [12] 36.1 µM

Cc1ccc(-c2c(Cl)nc(C#N)n2S(=O)(=O)N(C)C)cc1
active: [1] 25.9 µM | [2] 30.8 µM | [3] 12.5 µM | [4] 33.9 µM | [5] 26.1 µM | [7] 33 µM | [8] 13.2 µM | [12] 32.6 µM
inactive: [6]

CCOc1cc(Oc2ccc(C(F)(F)F)cc2Cl)ccc1[N+](=O)[O-]
inactive: [1] | [2] | [3] | [5] | [6] | [7] | [8]
active: [4] 5.26 µM | [12] 73.7 µM

Oc1ccccc1-c1ccccc1
active: SRD5A2 (gene 6716) 31.5 µM
inactive: IYD (gene 389434) | [14] | [15] | [16]

C=CC1(C)OC(=O)N(c2cc(Cl)cc(Cl)c2)C1=O (stereo unspecified)
inactive: [1] | [2] | [3] | [4] | [6] | [7] | [8]
active: [12] 19.4 µM

CCCCNC(=O)n1c(NC(=O)OC)nc2ccccc21
inactive: [12]

COC(=O)N(OC)c1ccccc1COc1ccn(-c2ccc(Cl)cc2)n1
inactive: [2] | [6] | [14] | [15]
active: [1] 3.44 µM | [3] 0.328 µM | [4] 2.16 µM | [5] 0.167 µM | [7] 2.12 µM | [8] 3.23 µM | [12] 2.57 µM | SRD5A2 (gene 6716) 34.1 µM

CC1COC(Cn2cncn2)(c2ccc(Oc3ccc(Cl)cc3)cc2Cl)O1 (stereo unspecified)
inactive: IYD (gene 389434)

CCCCOC(=O)c1ccccc1C(=O)OCCCC
inactive: [1] | [2] | [3] | [6] | [7] | [8] | IYD (gene 389434) | [12]

CNC(=O)ON=CC(C)(C)SC
inactive: [1] | [2] | [3] | [4] | [5] | [6] | [7] | [8] | [16]

CO/C=C(/C(=O)OC)c1ccccc1Oc1cc(Oc2ccccc2C#N)ncn1
active: [12] 18.9 µM
inactive: [1] | [2] | [3] | [4] | [5] | [6] | [7] | [8]

N#Cc1nn(-c2c(Cl)cc(C(F)(F)F)cc2Cl)c(N)c1S(=O)C(F)(F)F (stereo unspecified)
active: [3] 13.5 µM | [4] 1.99 µM | [5] 14.3 µM | [8] 14.2 µM
inactive: [1] | [2] | [6] | [7] | [17] | [10] | [18] | [12] | [13]

COP(N)(=O)SC (stereo unspecified)
inactive: [1] | [2] | [3] | [4] | [5] | [6] | [7] | [8] | [12]
